Inconclusive results are not listed. Active and inactive are the calls of the source. The calls were made as follows: active = hit-call score of the fitted dose curve at least 0.9, where 1 is the maximum; inconclusive = response in the unintended direction; inactive = score below 0.9.

One may read the AC50 as the concentration giving half of the maximal activity seen.

The test is described as follows: Tanguay_ZF_120hpf_AXIS_legacy: (Legacy) Oregon State University Tanguay Lab 120 Hour Post-fertilization zebrafish Assay for Body Axis Malformation (AID 2283635).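 As to AC50: potency for an increased fraction of larvae scored with body axis malformation.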 As to the method:
Tanguay_ZF_120hpf_legacy is a whole embryo, multiplexed endpoint assay using zebrafish larvae exposed for 120 hours post fertilization on a 96-well plate.Tanguay_ZF_120hpf_AXIS_legacy is one of one assay component(s) measured or calculated from the Tanguay_ZF_120hpf_legacy assay. It is designed to make measurements of zebrafish development as detected with brightfield microscopy of developing zebrafish embryos.Data from the assay component Tanguay_ZF_120hpf_AXIS_legacy was analyzed into 1 assay endpoints. This assay endpoint, Tanguay_ZF_120hpf_AXIS_legacy, was analyzed in the positive analysis fitting direction relative to DMSO as the negative control and baseline of activity. Using a type of morphology reporter, gain-of-signal activity can be used to understand changes in developmentals as they relate to the whole embryo. To generalize the intended target to other relatable targets, this assay endpoint is annotated to the zebrafish development intended target family, where the subfamily is body axis morphogenesis.
Zebrafish husbandry: Tropical 5D wild-type adult zebrafish were housed in at an approximate density of 1000 per 100 gallon tank at the Sinnhuber Aquatic Research Laboratory, Oregon State University, Corvallis, OR. Each tank was kept at standard laboratory conditions of 28C on a 14-h light/10-h dark photoperiod in fish water consisting of reverse osmosis water supplemented with a commercially available salt (Instant Ocean). Spawning funnels were placed into the tanks the night prior, and embryos were collected and staged. To increase bioavailability, the chorion was enzymatically removed using pronase (63.6mg/ml, >/= 3.5U/mg, Sigma-Aldrich: P5147) at 4 hours post fertilization (hpf) using a custom automated dechorionator.Chemical exposures: Six hpf dechorionated embryos were placed 1 embryo per well in a 96-well plate prefilled with 90 ul of EM using automated embryo placement systems (AEPS). Ten microliters of each row of dilution plate 2 was added to 2 exposure plates. The final DMSO concentration used was 0.64% (vol/vol). Thirty-two embryos were also exposed to 5uM trimethyltin chloride (positive control). Plates were sealed to prevent evaporation and foil covered to reduce light exposure and kept in a 28C incubator. Embryos were statically exposed until 120 hpf. At 24 hpf, embryos were assessed for photomotor response using a custom photomotor response analysis tool (PRAT) and for developmental toxicity endpoints (MO24: mortality at 24 hpf, DP: developmental progression, SM: spontaneous movement, and NC: notochord distortion). At 120 hpf, locomotor activity was measured using Viewpoint Zebralab and assessed for 18 endpoints. Zebrafish acquisition and analysis program (ZAAP), a custom program designed to inventory, acquire, and manage zebrafish data, was used to collect developmental endpoints as either present or absent (i.e., binary responses were recorded). If mortality occurred for an embryo (at either 24 or 120 hpf), the non-mortality endpoints were not measured.
In the case of `CCCCC(CC)CO` (stereo not given), the outcome was inactive.
The same measure, in the same setting: the value for `CO[C@@H]1COCC[C@@H]1N[C@@H]1CC[C@@](C(=O)N2CCc3ncc(C(F)(F)F)cc3C2)(C(C)C)C1` was “inactive”; that for `Cc1c(C)c2c(c(C)c1O)CCC(C)(COc1ccc(CC3SC(=O)NC3=O)cc1)O2` (stereo not given) was “inactive”; that for `CCCCCCCCCCCCCCCCO` was “inactive”.
Still for that read-out and setting: the value for `O=C(N[C@@H](c1ccccc1)[C@@H]1CCCCN1)c1cccc(C(F)(F)F)c1Cl` was “inactive”; that for `CCCCC(CC)COC(=O)CCCCCCCC(=O)OCC(CC)CCCC` (stereo not given) was “inactive”; that for `CS(=O)(=O)c1ccc([C@@H](C[C@H]2CCC(=O)C2)C(=O)Nc2cnccn2)cc1Cl` was “inactive”.
Take `Cc1ccc(-c2cc(C(F)(F)F)nn2-c2ccc(S(N)(=O)=O)cc2)cc1`: the compound was classed as inactive.
Take `CCCC(=O)O`: the outcome was inactive.
As for `C/C=C/C=C/C(=O)O`, the compound was called inactive.
For the compound `CC(=O)[C@@]1(O)CC[C@H]2[C@@H]3CCC4=CC(=O)CC[C@]4(C)[C@H]3CC[C@@]21C`, the outcome was inactive.
In the case of `CC(=O)O[C@]1(C(C)=O)CC[C@H]2[C@@H]3C=C(Cl)C4=CC(=O)[C@@H]5C[C@@H]5[C@]4(C)[C@H]3CC[C@@]21C`, the compound was classed as inactive.
For the compound `CCCCCCCCCCCCCCOS(=O)(=O)O`, the AC50 is 31.5 µM (active).
For `C#CC(O)C(CC)CCCC` (stereo not given), the call was inactive.
With `CCN(CC)CCOc1ccc(C(=C(Cl)c2ccccc2)c2ccccc2)cc1`, the compound was called inactive.
On to `OCC(CO)n1cnc(-c2ccc(F)cc2)c1-c1ccnc(Oc2ccccc2)n1`, for which the outcome was inactive.
For the compound `CCC(C)N(C)C(=O)c1cc2ccccc2c(-c2ccccc2Cl)n1` (stereo not given), the compound was classed as inactive.
With `CC1=C(C)S(=O)(=O)CCS1(=O)=O`, the outcome was inactive.
Turning to `O=C(NS(=O)(=O)/C=C/c1cccs1)c1ccc(F)cc1Br`, the result was inactive.
Turning to `COc1ccc(OC(F)(F)F)cc1CN[C@H]1CCCN[C@H]1c1ccccc1`, the compound was called inactive.
Take `CN(C)CCCN(C)CCCN(C)C`: the call was inactive.
`CCCC[C@H]1CN(CC2CCOCC2)C(=O)OC12CCN(C1(C)CCN(C(=O)c3c(C)ncnc3C)CC1)CC2`: the compound was called inactive.
As for `O=[Si]=O`, the compound was classed as inactive.
As to `O=C1CCCCC1`, the result was inactive.
Consider `COc1ccc(C(=O)Nc2nc3ccccc3c(NCc3ccccc3)c2C#N)cc1`, for which the compound was called inactive.
Turning to `O=Cc1ccccc1C=O`, the result was inactive.
In the case of `NCCOCCOCCN`, the compound was called inactive.
`Cc1ccc(C(C)(C)C)c(O)c1`: the call was inactive.
Same read-out and setting: then `CC(C)(O)c1ccc(CNC(=O)c2cccnc2Oc2ccc(F)cc2)cc1`, with “inactive”.
As for `CC(COCC(C)OC(=O)c1ccccc1)OC(=O)c1ccccc1` (stereo not given), the compound was classed as inactive.
For the compound `O=C(O)CC(O)(CC(=O)O)C(=O)O`, the compound was classed as inactive.
Turning to `Oc1ccc(O)cc1`, the call was inactive.
With `Nc1nc(=S)c2[nH]cnc2[nH]1`, the call was inactive.
Still for that read-out and setting: then `C=CCc1ccc(OC)c(OC)c1`, with “inactive”.
With `CN(C)CCCN1c2ccccc2Sc2ccc(Cl)cc21`, the call was inactive.
Turning to `NC=O`, the compound was called inactive.
Take `O=C1O[C@H]([C@H](O)CO)C(O)=C1O`: the result was inactive.
As for `O=NO`, the compound was classed as inactive.
With `O=C(O)c1cccnc1`, the compound was classed as inactive.
With `O=C(O)c1[nH]n(-c2ccc(S(=O)(=O)O)cc2)c(=O)c1N=Nc1ccc(S(=O)(=O)O)cc1`, the call was inactive.

The values above are taken from PubChem BioAssay (EPA / NIEHS).
